# Records with an inconclusive call do not appear. Entries that show only a call come without a potency. Calls of active or inactive are those of the source. Unless noted, the call rests on the fitted dose curve; in most records, active means well fitted curve in the direction sought with a large enough effect; inconclusive means small, poorly fitted or top-dose-only effect, or another doubt; inactive means no such curve, though single readings can be large; an effect the other way counts as inactive or inconclusive.
# Key:
# [1] = target: Alpha-galactosidase A (Homo sapiens) (UniProt P06280); assay: Counterscreen for Glucocerebrosidase Inhibitors: qHTS Assay for Human alpha-Galactosidase at pH 4.5 (AID 992)
# Sequence of Alpha-galactosidase A (Homo sapiens) (P06280 whole entry, looked up): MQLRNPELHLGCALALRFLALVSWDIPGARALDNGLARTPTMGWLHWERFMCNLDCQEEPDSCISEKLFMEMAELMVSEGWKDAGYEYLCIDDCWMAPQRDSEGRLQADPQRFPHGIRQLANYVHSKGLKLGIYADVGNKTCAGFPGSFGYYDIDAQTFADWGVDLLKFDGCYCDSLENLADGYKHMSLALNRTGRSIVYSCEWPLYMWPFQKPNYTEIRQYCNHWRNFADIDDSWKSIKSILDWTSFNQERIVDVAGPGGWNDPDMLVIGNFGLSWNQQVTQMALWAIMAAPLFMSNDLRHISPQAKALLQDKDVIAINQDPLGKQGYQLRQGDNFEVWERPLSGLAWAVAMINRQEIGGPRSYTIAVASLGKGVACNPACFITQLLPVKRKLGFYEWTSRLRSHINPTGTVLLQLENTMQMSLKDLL
# How it was run: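 Citrate buffer pH 4.5, Tween-20 0.005%. Enzyme 2 nM, substrate 80 uM, 20 min RT. Stop pH 10. Fluorescence Ex 365/Em 440. AC50 by Hill fit.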
# [2] = target: alpha-glucosidase (Oryza sativa, rice) (UniProt Q653V4); assay: Counterscreen for Glucocerebrosidase Inhibitors: qHTS Assay for Rice alpha-Glucosidase at pH 5.0 (AID 997)
# How it was run: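 Endpoint fluorogenic assay at pH 5.0: compounds (0.7 nM to 77 uM) titrated against 4 nM rice enzyme and 400 uM 4-MU-alpha-glucoside for 20 min at room temperature; NaOH/glycine stop, read ex 365/em 440 nm, Hill-fitted AC50.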
# [3] = target: Alpha-galactosidase (Coffea arabica) (UniProt Q42656); assay: Counterscreen for Glucocerebrosidase Inhibitors: qHTS Assay for Coffee Bean alpha-Galactosidase at pH 5.9 (AID 998)
# Sequence of Alpha-galactosidase (Coffea arabica) (Q42656 whole entry, looked up): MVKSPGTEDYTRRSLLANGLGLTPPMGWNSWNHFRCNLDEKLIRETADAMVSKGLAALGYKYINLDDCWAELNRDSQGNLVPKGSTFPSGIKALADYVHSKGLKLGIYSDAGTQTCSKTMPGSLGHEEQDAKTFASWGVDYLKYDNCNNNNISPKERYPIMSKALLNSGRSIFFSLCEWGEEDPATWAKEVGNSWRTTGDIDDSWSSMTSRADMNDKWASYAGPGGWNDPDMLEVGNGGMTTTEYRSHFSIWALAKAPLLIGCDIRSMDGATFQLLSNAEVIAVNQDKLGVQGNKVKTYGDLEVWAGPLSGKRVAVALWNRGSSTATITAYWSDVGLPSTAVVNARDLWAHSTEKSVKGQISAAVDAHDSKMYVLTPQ
# How it was run: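 Fluorogenic 4-MU substrate hydrolysis, 80 uM substrate and 2 nM coffee bean alpha-galactosidase, pH 5.9 citrate buffer, 20 min at room temperature, then NaOH/glycine stop. Titration 0.7 nM–77 uM, normalized to no-enzyme and enzyme controls, AC50 via Hill equation.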
# [4] = Validation of Assay for Modulators of Lamin A Splicing (AID 1459; active means well fitted curve in the direction sought with a large enough effect in the signal ratio; the % refers to the signal ratio;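 further: cells exposed to compound for two days before reading; ratio rise marks activators and ratio drop marks inhibitors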)
# How it was run: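 S3 HeLa stably expressing lamin A-EGFP splicing minigene and DsRed2, 600 cells/well in Opti-MEM with 2% FBS, treated 48 h at 37C; laser-scanning cytometry gives GFP/RFP total intensity ratio; ancitabine positive control, 0.5% DMSO vehicle.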
# [5] = target: DNA repair nuclease/redox regulator APEX1 (Homo sapiens) (UniProt P27695); assay: qHTS Validation Assay for Inhibitors of the Human Apurinic/apyrimidinic Endonuclease 1 (APE1) (AID 1705; further: potency means the concentration at half of the fitted maximal effect)
# Sequence of DNA repair nuclease/redox regulator APEX1 (Homo sapiens) (P27695 whole entry, looked up): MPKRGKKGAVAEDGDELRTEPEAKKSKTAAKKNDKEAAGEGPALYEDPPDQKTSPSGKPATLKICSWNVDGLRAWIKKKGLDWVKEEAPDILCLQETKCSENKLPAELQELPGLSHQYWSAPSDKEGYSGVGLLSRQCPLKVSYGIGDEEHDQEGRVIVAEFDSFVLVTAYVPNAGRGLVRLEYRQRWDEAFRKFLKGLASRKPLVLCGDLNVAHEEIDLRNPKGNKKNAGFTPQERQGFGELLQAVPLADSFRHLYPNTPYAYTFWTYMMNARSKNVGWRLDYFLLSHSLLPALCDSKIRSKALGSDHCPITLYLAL
# How it was run: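 Fluorogenic double-stranded THF abasic-site substrate (5'-TAMRA/3'-BHQ-2), 50 nM final. Enzyme preincubated with compound 15 min at room temperature, then substrate added. Kinetic fluorescence (ex 525/em 598 nm) read three times at 60 s intervals; activity taken as third-minus-first read difference.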
# [6] = Counterscreen for APE1 Inhibitors: Fluorescent Dye Displacement Validation Assay (AID 1707); further: potency means the concentration at half of the fitted maximal effect
# How it was run: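 Signal: ThO fluorescence (ex 480 nm/em 540 nm) on binding 50 nM dsDNA; displacement by test compound reduces it. Conditions: 250 nM dye, 50 mM Tris-HCl pH7.5, 2 mM MgCl2, 50mM NaCl, 0.01% Tween-20.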
# [7] = target: Endonuclease 4 (Escherichia coli (strain K12)) (UniProt P0A6C1); assay: Counterscreen for APE1 Inhibitors: qHTS Validation Assay for Inhibitors of Endonuclease IV (AID 1708)
# How it was run: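 The reaction buffer contained 50 mM Tris-HCl pH 7.5, 50 mM NaCl, 2 mM MgCl2, 1 mM DTT and 0.01% Tween-20. Incision of a 50 nM fluorophore/quencher THF substrate by 2 nM enzyme was measured kinetically.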
# [8] = qHTS for differential inhibitors of proliferation of Plasmodium falciparum line 7G8 (AID 1815);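 further: parasite growth measured after three days of incubation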; further: potency means the concentration at half of the fitted maximal effect
# [9] = qHTS for differential inhibitors of proliferation of Plasmodium falciparum line 3D7 (AID 1876); further: potency means the concentration at half of the fitted maximal effect
# [10] = qHTS for differential inhibitors of proliferation of Plasmodium falciparum line GB4 (AID 1816); conditions: Potency: Plasmodium falciparum GB4 proliferation inhibition;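 further: parasite growth measured after 72 h incubation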; further: potency means the concentration at half of the fitted maximal effect
SMILES,outcome [1],outcome [2],outcome [3],outcome [4],Potency [5],Potency [6],Potency [7],Potency [8],Potency [9],Potency [10]
CN(N=O)c1cc(O)ccc1O,inactive,inactive,inactive,inactive,1.41 µM (active),14.1 µM (active),inactive,inactive,inactive,–
COc1cc(CC(C)N)c(OC)cc1I (stereo not given),–,–,–,inactive,inactive,inactive,–,10 µM (active),inactive,6.31 µM (active)
Ic1ccccc1CNC1C2CCN(CC2)C1C(c1ccccc1)c1ccccc1 (stereo not given),–,–,–,inactive,inactive,inactive,inactive,7.08 µM (active),5.01 µM (active),5.01 µM (active)
COc1ccc2c(c1)[C@@]13CCCC[C@H]1[C@@H](C2)NCC3,–,–,–,inactive,inactive,inactive,inactive,3.55 µM (active),–,7.08 µM (active)
CCN(CC)c1ncnc2c1ncn2[C@@H]1O[C@H](COP(=O)(O)OP(=O)(O)C(Br)(Br)P(=O)(O)O)[C@@H](O)[C@H]1O,–,–,–,inactive,inactive,inactive,inactive,inactive,inactive,inactive
CCCn1c(=O)c2[nH]c(C3CCCC3)nc2n(CCCOC(=O)c2ccc(S(=O)(=O)F)cc2)c1=O,inactive,inactive,inactive,inactive,inactive,inactive,inactive,12.6 µM (active),–,–
CC(Cc1ccc(OCC(=O)O)cc1)NCC(O)c1cccc(Cl)c1 (stereo not given),–,–,–,inactive,inactive,inactive,inactive,–,inactive,inactive
C[Se]C[C@H](N)C(=O)O,–,–,–,inactive,inactive,inactive,inactive,inactive,inactive,inactive
COc1ccc2c(c1)C13CCCCC1C(C2)N(C)CC3 (stereo not given),–,–,–,inactive,inactive,inactive,inactive,3.16 µM (active),–,–
O=P(O)(O)C(Cl)(Cl)P(=O)(O)O,inactive,inactive,inactive,inactive,inactive,inactive,–,inactive,inactive,inactive
Clc1ccc(N2CC3CCC(C2)N3)nn1,–,–,–,inactive,inactive,inactive,inactive,inactive,inactive,–
N#CC(C#N)=Cc1cc(O)c(O)c(O)c1,inactive,inactive,inactive,inactive,inactive,inactive,inactive,6.31 µM (active),12.6 µM (active),10 µM (active)
CO[C@H]1CC=C2CCN3CCC4=C(CC(=O)OC4)[C@]23C1,–,–,–,inactive,inactive,inactive,–,inactive,inactive,inactive
CCCn1c(C)c(C(=O)c2ccc3ccccc3c2)c2ccccc21,inactive,inactive,inactive,inactive,inactive,inactive,–,7.94 µM (active),10 µM (active),10 µM (active)
c1ccc2c(N3CCNCC3)cccc2c1,inactive,inactive,inactive,inactive,inactive,inactive,inactive,12.6 µM (active),–,12.6 µM (active)

# Reference: PubChem BioAssay (NCATS)
